{"source": "PubChem BioAssay (NCATS)", "note": "Inconclusive results are not listed. Unmarked numbers belong to inactive results. The source made the active and inactive calls. Calls follow the shape of the dose curve; as a rule, active = well fitted inhibition curve with a large enough effect; inconclusive = small, poorly fitted or top-dose-only effect; inactive = no such curve, though single readings can be large or run the other way. Potency is read from the fitted curve at half-maximal effect."}
{"experiment": "qHTS Screen of the MIPE 4.0 Collection Against Ewings Sarcoma (RDES) (AID 1259252); also: nearly all actives have a fitted effect of over 35% in size", "settings": "RD-ES Ewing sarcoma viability, CellTiter-Glo, 48 h; series mostly up to 45.8 µM; viability (percent of control): at the top concentration", "method_in_brief": "(§1)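 Dose series incubated 48 h with cells in RPMI plus 5% FBS, glutamine and penicillin/streptomycin; cell viability then quantified via CellTiter-Glo.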"}
{"smiles": "Fc1ccc(CNc2ncnc3ccc(F)cc23)cc1", "Potency": "13.2 µM (active)"}
{"smiles": "CN1CCC[C@H]1CCO[C@](C)(c1ccccc1)c1ccc(Cl)cc1", "Potency": "20.9 µM (active)"}
{"smiles": "OC[C@H]1O[C@@H](OCCc2ccc(O)cc2)[C@H](O)[C@@H](O)[C@H]1O", "Potency": "23.5 µM (active)"}
{"smiles": "C[C@H](c1ccc(F)cc1CCCC(=O)O)N(c1cc(F)ccc1F)S(=O)(=O)c1ccc(Cl)cc1", "Potency": "18.7 µM (active)"}
{"experiment": "qHTS Screen of the MIPE 4.0 Collection Against Ewings Sarcoma (TC71) (AID 1259253); also: nearly all actives have a fitted effect of over 40% in size;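 as to viability (% of DMSO): 100% = DMSO-treated cells and 0% = medium-only wells without cells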", "settings": "TC71 Ewing sarcoma viability, CellTiter-Glo, 48 h; series mostly up to 45.8 µM; viability (% of DMSO): at the top concentration", "method_in_brief": "as §1", "units": {"viability (% of DMSO)": "%"}}
{"smiles": "CNC(=O)c1cc(Oc2ccc(NC(=O)Nc3ccc(Cl)c(C(F)(F)F)c3)c(F)c2)ccn1", "Potency": "20.9 µM (active)"}
{"smiles": "COc1ccnc(CS(=O)c2nc3ccc(OC(F)F)cc3[nH]2)c1OC", "note": "(configuration not stated)", "viability (% of DMSO)": 116}
{"smiles": "CN1N=C(N)c2cn([C@@H]3O[C@H](COP(=O)(O)O)[C@@H](O)[C@@H]3O)c3ncnc1c23", "Potency": "7.43 µM (active)"}
{"smiles": "NC(=O)c1ccc(N(C(N)=O)c2c(F)cccc2F)nc1-c1ccc(F)cc1F", "viability (% of DMSO)": 99.2}
{"smiles": "COc1ccc(Cn2ccc3ccc(C(=O)NO)cc32)cc1", "Potency": "13.2 µM (active)"}
{"smiles": "CCOC(=O)c1c(CSc2ccccc2)n(C)c2cc(Br)c(O)c(CN(C)C)c12", "Potency": "16.6 µM (active)"}
{"smiles": "CC(C)C[C@H](NC(=O)c1cc2ccccc2s1)C(=O)N1CCN(C(=O)[C@H](CO)NS(=O)(=O)c2ccc(Cl)cc2Cl)CC1", "Potency": "23.5 µM (active)"}
{"smiles": "CN(C)S(=O)(=O)c1ccc2c(c1)C(=Cc1cc3c([nH]1)CCCC3)C(=O)N2", "Potency": "9.35 µM (active)"}
{"smiles": "CON(C)C(=O)N1N=C(c2cc(F)ccc2F)S[C@]1(CCCN)c1ccccc1", "viability (% of DMSO)": 16.8}
{"smiles": "O=c1cc(-c2ccc(O)c(O)c2)oc2cc(O)cc(O)c12", "viability (% of DMSO)": 99.1}
{"smiles": "CCN1CCC(n2cc(CNc3cc(Cl)c4ncc(C#N)c(Nc5ccc(F)c(Cl)c5)c4c3)nn2)CC1", "Potency": "18.7 µM (active)"}
{"smiles": "COc1c(C)c2c(c(O)c1CC=C(C)CCC(=O)OCCN1CCOCC1)C(=O)OC2", "Potency": "1.48 µM (active)"}
{"smiles": "CCN(CC)CCCCNc1nc2cc(Cl)c(Cl)cc2nc1-c1ccc(-c2cccs2)s1", "Potency": "23.5 µM (active)"}
{"smiles": "C[C@@H]1[C@H](C)CC[C@]2(C(=O)O)CC[C@]3(C)C(=CC[C@@H]4[C@@]5(C)CC[C@H](O)C(C)(C)[C@H]5CC[C@]43C)[C@@H]12", "Potency": "1.71 µM (active)"}
{"smiles": "CC[C@@H]([C@H](C)O)n1ncn(-c2ccc(N3CCN(c4ccc(OCC5CO[C@@](Cn6cncn6)(c6ccc(F)cc6F)C5)cc4)CC3)cc2)c1=O", "note": "(some centres not stated)", "viability (% of DMSO)": 117}
{"smiles": "O=S(=O)(NCCNCC=Cc1ccc(Br)cc1)c1cccc2cnccc12", "Potency": "2.64 µM (active)"}
{"smiles": "Cc1cccc2c1CC[C@H](CN1CCC(c3c(Cl)cccc3Cl)CC1)C[C@@H]2O", "Potency": "5.9 µM (active)"}
{"smiles": "CCC(=O)N1CCN(c2ccc(-n3c(=O)ccc4cnc5ccc(-c6cnc7ccccc7c6)cc5c43)cc2C(F)(F)F)CC1", "Potency": "0.0296 µM (active)"}
{"smiles": "O=C(c1ccc(C=Cc2n[nH]c3ccccc23)cc1)N1CCNCC1", "Potency": "1.66 µM (active)"}
{"smiles": "CCCCCCOC(=O)N=C(N)c1ccc(NCc2nc3cc(C(=O)N(CCC(=O)OCC)c4ccccn4)ccc3n2C)cc1", "Potency": "20.9 µM (active)"}
{"smiles": "O=C(C=Cc1ccc(O)cc1)c1ccc(O)cc1O", "Potency": "14.8 µM (active)"}
{"smiles": "CC(C)n1c(C=C[C@H](O)C[C@H](O)CC(=O)O)c(-c2ccc(F)cc2)c2ccccc21", "Potency": "3.32 µM (active)"}
{"smiles": "c1ccc(-c2oc3ncnc(NC[C@@H]4CCCO4)c3c2-c2ccccc2)cc1", "Potency": "23.5 µM (active)"}
{"smiles": "NC(=O)c1nnn(Cc2cc(Cl)c(C(=O)c3ccc(Cl)cc3)c(Cl)c2)c1N", "Potency": "18.7 µM (active)"}
{"smiles": "O=C(Nc1ccc(OC(F)(F)F)cc1)c1sccc1NCc1ccnc2ccccc12", "Potency": "16.6 µM (active)"}
{"smiles": "N[C@@H](CC(=O)N1CCn2c(nnc2C(F)(F)F)C1)Cc1cc(F)c(F)cc1F", "Potency": "16.6 µM (active)"}
{"smiles": "Cc1ccc(NC(=O)c2ccc(CN3CCN(C)CC3)cc2)cc1Nc1nc(-c2cccnc2)cs1", "Potency": "23.5 µM (active)"}
{"smiles": "COc1nccc(-c2c(-c3ccc(F)cc3)ncn2C2CCNCC2)n1", "Potency": "5.9 µM (active)"}
{"smiles": "C[C@@H](O[C@H]1OCCN(Cc2n[nH]c(=O)[nH]2)[C@@H]1c1ccc(F)cc1)c1cc(C(F)(F)F)cc(C(F)(F)F)c1", "Potency": "20.9 µM (active)"}
{"smiles": "N=C1SC(=Cc2ccc(-c3ccc4c(c3)C(=O)NC4=O)o2)C(=O)N1c1ccc(Br)cc1", "Potency": "20.9 µM (active)"}
{"smiles": "O=C(O)Cc1cccc(OCCCN(Cc2cccc(C(F)(F)F)c2Cl)CC(c2ccccc2)c2ccccc2)c1", "Potency": "20.9 µM (active)"}
{"smiles": "Nc1ccn([C@@H]2O[C@H](CO)[C@@H](O)[C@H]2O)c(=O)n1", "Potency": "0.0332 µM (active)"}
{"experiment": "qHTS Screen of the MIPE 4.0 Collection Against Ewings Sarcoma (EW8) (AID 1259255); also: nearly all actives have a fitted effect of over 35% in size;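 as to viability: 100% = DMSO-treated cells and 0% = medium-only wells without cells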", "settings": "EW8 Ewing sarcoma viability, CellTiter-Glo, 48 h; series mostly up to 45.8 µM; viability: at the top concentration", "method_in_brief": "as §1", "units": {"viability": "%"}}
{"smiles": "CNC(=O)c1cc(Oc2ccc(NC(=O)Nc3ccc(Cl)c(C(F)(F)F)c3)c(F)c2)ccn1", "Potency": "20.9 µM (active)"}
{"smiles": "COc1ccnc(CS(=O)c2nc3ccc(OC(F)F)cc3[nH]2)c1OC", "note": "(configuration not stated)", "viability": 91.7}
{"smiles": "CN1N=C(N)c2cn([C@@H]3O[C@H](COP(=O)(O)O)[C@@H](O)[C@@H]3O)c3ncnc1c23", "Potency": "13.2 µM (active)"}
{"smiles": "NC(=O)c1ccc(N(C(N)=O)c2c(F)cccc2F)nc1-c1ccc(F)cc1F", "viability": 106}
{"smiles": "COc1ccc(Cn2ccc3ccc(C(=O)NO)cc32)cc1", "Potency": "14.8 µM (active)"}
{"smiles": "CCOC(=O)c1c(CSc2ccccc2)n(C)c2cc(Br)c(O)c(CN(C)C)c12", "Potency": "20.9 µM (active)"}
{"smiles": "CC(C)C[C@H](NC(=O)c1cc2ccccc2s1)C(=O)N1CCN(C(=O)[C@H](CO)NS(=O)(=O)c2ccc(Cl)cc2Cl)CC1", "Potency": "20.9 µM (active)"}
{"smiles": "CN(C)S(=O)(=O)c1ccc2c(c1)C(=Cc1cc3c([nH]1)CCCC3)C(=O)N2", "Potency": "8.33 µM (active)"}
{"smiles": "CON(C)C(=O)N1N=C(c2cc(F)ccc2F)S[C@]1(CCCN)c1ccccc1", "viability": 4.77}
{"smiles": "O=c1cc(-c2ccc(O)c(O)c2)oc2cc(O)cc(O)c12", "viability": 103}
{"smiles": "CCN1CCC(n2cc(CNc3cc(Cl)c4ncc(C#N)c(Nc5ccc(F)c(Cl)c5)c4c3)nn2)CC1", "Potency": "20.9 µM (active)"}
{"smiles": "COc1c(C)c2c(c(O)c1CC=C(C)CCC(=O)OCCN1CCOCC1)C(=O)OC2", "Potency": "1.05 µM (active)"}
{"smiles": "CCN(CC)CCCCNc1nc2cc(Cl)c(Cl)cc2nc1-c1ccc(-c2cccs2)s1", "Potency": "23.5 µM (active)"}
{"smiles": "C[C@@H]1[C@H](C)CC[C@]2(C(=O)O)CC[C@]3(C)C(=CC[C@@H]4[C@@]5(C)CC[C@H](O)C(C)(C)[C@H]5CC[C@]43C)[C@@H]12", "Potency": "5.4 µM (active)"}
{"smiles": "CC[C@@H]([C@H](C)O)n1ncn(-c2ccc(N3CCN(c4ccc(OCC5CO[C@@](Cn6cncn6)(c6ccc(F)cc6F)C5)cc4)CC3)cc2)c1=O", "note": "(some centres not stated)", "viability": 106}
{"smiles": "Cc1cccc2c1CC[C@H](CN1CCC(c3c(Cl)cccc3Cl)CC1)C[C@@H]2O", "Potency": "14.8 µM (active)"}
{"smiles": "CCC(=O)N1CCN(c2ccc(-n3c(=O)ccc4cnc5ccc(-c6cnc7ccccc7c6)cc5c43)cc2C(F)(F)F)CC1", "Potency": "0.0332 µM (active)"}
{"smiles": "O=C(c1ccc(C=Cc2n[nH]c3ccccc23)cc1)N1CCNCC1", "Potency": "0.662 µM (active)"}
{"smiles": "CCCCCCOC(=O)N=C(N)c1ccc(NCc2nc3cc(C(=O)N(CCC(=O)OCC)c4ccccn4)ccc3n2C)cc1", "Potency": "8.33 µM (active)"}
{"smiles": "O=C(C=Cc1ccc(O)cc1)c1ccc(O)cc1O", "Potency": "20.9 µM (active)"}
{"smiles": "CC(C)n1c(C=C[C@H](O)C[C@H](O)CC(=O)O)c(-c2ccc(F)cc2)c2ccccc21", "Potency": "9.35 µM (active)"}
{"smiles": "c1ccc(-c2oc3ncnc(NC[C@@H]4CCCO4)c3c2-c2ccccc2)cc1", "Potency": "18.7 µM (active)"}
{"smiles": "NC(=O)c1nnn(Cc2cc(Cl)c(C(=O)c3ccc(Cl)cc3)c(Cl)c2)c1N", "Potency": "26.4 µM (active)"}
{"smiles": "O=C(Nc1ccc(OC(F)(F)F)cc1)c1sccc1NCc1ccnc2ccccc12", "Potency": "18.7 µM (active)"}
{"smiles": "N[C@@H](CC(=O)N1CCn2c(nnc2C(F)(F)F)C1)Cc1cc(F)c(F)cc1F", "Potency": "18.7 µM (active)"}
{"smiles": "Cc1ccc(NC(=O)c2ccc(CN3CCN(C)CC3)cc2)cc1Nc1nc(-c2cccnc2)cs1", "Potency": "23.5 µM (active)"}
{"smiles": "COc1nccc(-c2c(-c3ccc(F)cc3)ncn2C2CCNCC2)n1", "Potency": "9.35 µM (active)"}
{"smiles": "C[C@@H](O[C@H]1OCCN(Cc2n[nH]c(=O)[nH]2)[C@@H]1c1ccc(F)cc1)c1cc(C(F)(F)F)cc(C(F)(F)F)c1", "Potency": "26.4 µM (active)"}
{"smiles": "N=C1SC(=Cc2ccc(-c3ccc4c(c3)C(=O)NC4=O)o2)C(=O)N1c1ccc(Br)cc1", "viability": 97.5}
{"smiles": "O=C(O)Cc1cccc(OCCCN(Cc2cccc(C(F)(F)F)c2Cl)CC(c2ccccc2)c2ccccc2)c1", "Potency": "20.9 µM (active)"}
{"smiles": "Nc1ccn([C@@H]2O[C@H](CO)[C@@H](O)[C@H]2O)c(=O)n1", "Potency": "0.0935 µM (active)"}
